We go through 16 targets from the supplement of paper PMC10849652.

Targets with a hit are over-represented here; the source holds about 7,900 in all. About 0.6% of all pairs of compound and target were hits. A number with no mark means an inactive call.

What all share (experiment): log2 fold change, soluble protein after heating vs DMSO (PISA); higher = thermal stabilisation; K562 cells, 10 uM, 30 min; active = over 0.2 and 3.5 SD of the protein, either way, in both replicates (recomputed)
Compound in assay [1]: COC1=CC=C(C=C1)CN2C=CC3=C2C=C(C=C3)C(=O)NO
The method, boiled down: (§1)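 Soluble protein was defined as the supernatant after 21,000xg for 90 min. It came from K562 cells at 2×10^6 cells/mL given 10 μM compound for 30 min, heated in aliquots for 3 min across 48°C-58°C, pooled, and extracted in PBS with 0.5% NP-40 at 4°C, and was quantified by TMTpro 16plex LC-MS/MS with equalised channel sums. Thermal stability against control samples, from duplicates, is reported as log2 fold change.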

Compound in assay [2]: CON(C)C(=O)N1N=C(c2cc(F)ccc2F)S[C@@]1(CCCN)c1ccccc1 [filanesib]
The method, boiled down: as §1

Compound in assay [3]: COc1cc(Nc2ncc3c(n2)-c2ccc(Cl)cc2C(c2c(F)cccc2OC)=NC3)ccc1C(=O)O [alisertib]
The method, boiled down:
as §1

Compound in assay [4]: COc1cccc2cc(-c3nc([C@H]4CC[C@H](C(=O)O)CC4)n4ncnc(N)c34)[nH]c12
The method, boiled down:
as §1

Compound in assay [5]: CO[C@H]1C[C@@H]2CC[C@@H](C)[C@@](O)(O2)C(=O)C(=O)N2CCCC[C@H]2C(=O)O[C@H]([C@H](C)C[C@@H]2CC[C@H](n3cnnn3)[C@H](OC)C2)CC(=O)[C@H](C)/C=C(\C)[C@@H](O)[C@@H](OC)C(=O)[C@H](C)C[C@H](C)/C=C/C=C/C=C/1C [zotarolimus]
The method, boiled down:
as §1

Compound in assay [6]: COc1cc(C(=O)O)ccc1NC(=O)[C@@H]1N[C@@H](CC(C)(C)C)[C@](C#N)(c2ccc(Cl)cc2F)[C@H]1c1cccc(Cl)c1F [idasanutlin]
The method, boiled down: as §1

Compound in assay [7]: COc1cc2nc(-c3cc(F)ccc3O)nc(N[C@@H]3CNC[C@H]3C(C)(C)O)c2cc1OC
The method, boiled down:
as §1

Compound in assay [8]: COc1cc2ncnc(Nc3ccc(F)c(Cl)c3)c2cc1OCCCN1CCOCC1 [gefitinib]
The method, boiled down: as §1

Compound in assay [9]: CS(=O)(=O)CCNCc1ccc(-c2ccc3ncnc(Nc4ccc(OCc5cccc(F)c5)c(Cl)c4)c3c2)o1 [lapatinib]
The method, boiled down: as §1

Compound in assay [10]: CS(=O)(=O)N1CCN(Cc2cc3nc(-c4cccc5[nH]ncc45)nc(N4CCOCC4)c3s2)CC1 [pictilisib]
The method, boiled down:
as §1

Chain of UniProt O94913 (O94913 whole entry, looked up): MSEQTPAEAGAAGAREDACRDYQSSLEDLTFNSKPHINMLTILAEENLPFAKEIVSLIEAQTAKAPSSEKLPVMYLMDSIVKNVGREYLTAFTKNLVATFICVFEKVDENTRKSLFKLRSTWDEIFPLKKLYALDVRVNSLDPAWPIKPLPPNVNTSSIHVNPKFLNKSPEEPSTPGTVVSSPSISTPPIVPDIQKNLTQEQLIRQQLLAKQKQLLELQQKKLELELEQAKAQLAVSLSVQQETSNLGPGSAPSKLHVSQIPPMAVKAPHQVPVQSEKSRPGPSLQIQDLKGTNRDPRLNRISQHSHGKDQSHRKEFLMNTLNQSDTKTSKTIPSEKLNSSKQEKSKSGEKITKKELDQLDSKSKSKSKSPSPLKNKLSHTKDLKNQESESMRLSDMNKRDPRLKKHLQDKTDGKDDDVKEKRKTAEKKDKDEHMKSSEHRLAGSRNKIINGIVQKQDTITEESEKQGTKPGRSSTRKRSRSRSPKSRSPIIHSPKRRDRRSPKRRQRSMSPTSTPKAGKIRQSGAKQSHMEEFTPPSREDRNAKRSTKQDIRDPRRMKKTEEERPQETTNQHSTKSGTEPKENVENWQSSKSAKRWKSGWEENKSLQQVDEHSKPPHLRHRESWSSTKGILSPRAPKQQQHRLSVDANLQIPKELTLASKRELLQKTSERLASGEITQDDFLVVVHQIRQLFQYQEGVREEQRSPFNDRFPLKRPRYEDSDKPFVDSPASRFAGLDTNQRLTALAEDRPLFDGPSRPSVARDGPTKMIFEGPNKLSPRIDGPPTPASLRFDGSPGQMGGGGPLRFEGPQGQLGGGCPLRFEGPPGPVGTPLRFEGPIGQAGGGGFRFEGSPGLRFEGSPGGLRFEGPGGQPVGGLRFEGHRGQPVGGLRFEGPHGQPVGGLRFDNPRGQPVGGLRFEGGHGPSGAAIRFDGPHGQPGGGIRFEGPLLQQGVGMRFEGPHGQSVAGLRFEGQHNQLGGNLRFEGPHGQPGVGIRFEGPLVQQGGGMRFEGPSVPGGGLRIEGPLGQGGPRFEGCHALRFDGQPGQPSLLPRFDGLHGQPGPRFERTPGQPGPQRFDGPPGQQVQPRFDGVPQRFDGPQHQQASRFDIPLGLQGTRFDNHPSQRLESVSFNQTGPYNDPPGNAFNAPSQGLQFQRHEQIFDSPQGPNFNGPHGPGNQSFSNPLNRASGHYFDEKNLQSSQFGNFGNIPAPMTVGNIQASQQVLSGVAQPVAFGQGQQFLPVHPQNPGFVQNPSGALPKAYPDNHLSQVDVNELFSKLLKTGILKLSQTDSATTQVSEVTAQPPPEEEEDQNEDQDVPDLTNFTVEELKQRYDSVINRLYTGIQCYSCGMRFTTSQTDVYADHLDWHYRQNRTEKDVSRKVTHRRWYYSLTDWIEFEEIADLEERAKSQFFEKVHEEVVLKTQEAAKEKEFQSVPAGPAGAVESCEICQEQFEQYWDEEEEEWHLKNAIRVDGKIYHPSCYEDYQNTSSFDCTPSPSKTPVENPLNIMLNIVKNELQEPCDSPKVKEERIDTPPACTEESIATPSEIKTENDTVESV
Chain of UniProt Q15126 (Q15126 whole entry, looked up): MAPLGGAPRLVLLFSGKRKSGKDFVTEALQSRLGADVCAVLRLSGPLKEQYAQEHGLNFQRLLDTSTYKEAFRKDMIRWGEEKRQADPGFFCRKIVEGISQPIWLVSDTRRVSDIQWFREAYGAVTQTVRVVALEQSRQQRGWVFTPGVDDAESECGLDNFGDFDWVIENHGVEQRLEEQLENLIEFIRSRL
Chain of UniProt Q9NYI0 (Q9NYI0 whole entry, looked up): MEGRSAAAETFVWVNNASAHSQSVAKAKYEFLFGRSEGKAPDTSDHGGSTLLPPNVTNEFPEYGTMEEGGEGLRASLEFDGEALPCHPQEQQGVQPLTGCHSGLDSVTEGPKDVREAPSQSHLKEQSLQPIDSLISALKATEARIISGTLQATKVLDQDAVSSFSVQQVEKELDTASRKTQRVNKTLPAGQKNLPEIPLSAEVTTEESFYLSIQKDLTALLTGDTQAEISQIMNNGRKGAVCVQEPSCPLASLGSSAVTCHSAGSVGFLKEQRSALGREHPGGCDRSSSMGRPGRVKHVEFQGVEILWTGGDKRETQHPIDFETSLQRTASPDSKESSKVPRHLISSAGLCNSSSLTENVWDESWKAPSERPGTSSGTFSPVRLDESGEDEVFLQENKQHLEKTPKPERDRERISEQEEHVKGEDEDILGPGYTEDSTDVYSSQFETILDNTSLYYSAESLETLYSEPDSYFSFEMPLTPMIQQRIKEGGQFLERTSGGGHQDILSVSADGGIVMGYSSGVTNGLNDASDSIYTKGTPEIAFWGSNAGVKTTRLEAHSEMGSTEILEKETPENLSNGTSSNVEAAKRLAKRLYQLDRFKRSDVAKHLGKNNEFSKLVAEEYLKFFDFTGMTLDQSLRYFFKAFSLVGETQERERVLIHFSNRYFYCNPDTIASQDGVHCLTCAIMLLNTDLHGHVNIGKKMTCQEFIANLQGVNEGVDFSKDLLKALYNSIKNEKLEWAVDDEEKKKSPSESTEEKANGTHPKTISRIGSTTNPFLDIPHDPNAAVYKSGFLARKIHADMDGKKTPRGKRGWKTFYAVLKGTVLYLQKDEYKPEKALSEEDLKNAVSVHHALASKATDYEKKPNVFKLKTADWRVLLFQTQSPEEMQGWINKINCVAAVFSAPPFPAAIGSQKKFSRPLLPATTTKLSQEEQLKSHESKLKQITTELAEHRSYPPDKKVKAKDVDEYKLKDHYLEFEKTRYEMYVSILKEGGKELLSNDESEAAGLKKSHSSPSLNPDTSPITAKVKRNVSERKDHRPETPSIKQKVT
Chain of UniProt Q5THK1 (Q5THK1 whole entry, looked up): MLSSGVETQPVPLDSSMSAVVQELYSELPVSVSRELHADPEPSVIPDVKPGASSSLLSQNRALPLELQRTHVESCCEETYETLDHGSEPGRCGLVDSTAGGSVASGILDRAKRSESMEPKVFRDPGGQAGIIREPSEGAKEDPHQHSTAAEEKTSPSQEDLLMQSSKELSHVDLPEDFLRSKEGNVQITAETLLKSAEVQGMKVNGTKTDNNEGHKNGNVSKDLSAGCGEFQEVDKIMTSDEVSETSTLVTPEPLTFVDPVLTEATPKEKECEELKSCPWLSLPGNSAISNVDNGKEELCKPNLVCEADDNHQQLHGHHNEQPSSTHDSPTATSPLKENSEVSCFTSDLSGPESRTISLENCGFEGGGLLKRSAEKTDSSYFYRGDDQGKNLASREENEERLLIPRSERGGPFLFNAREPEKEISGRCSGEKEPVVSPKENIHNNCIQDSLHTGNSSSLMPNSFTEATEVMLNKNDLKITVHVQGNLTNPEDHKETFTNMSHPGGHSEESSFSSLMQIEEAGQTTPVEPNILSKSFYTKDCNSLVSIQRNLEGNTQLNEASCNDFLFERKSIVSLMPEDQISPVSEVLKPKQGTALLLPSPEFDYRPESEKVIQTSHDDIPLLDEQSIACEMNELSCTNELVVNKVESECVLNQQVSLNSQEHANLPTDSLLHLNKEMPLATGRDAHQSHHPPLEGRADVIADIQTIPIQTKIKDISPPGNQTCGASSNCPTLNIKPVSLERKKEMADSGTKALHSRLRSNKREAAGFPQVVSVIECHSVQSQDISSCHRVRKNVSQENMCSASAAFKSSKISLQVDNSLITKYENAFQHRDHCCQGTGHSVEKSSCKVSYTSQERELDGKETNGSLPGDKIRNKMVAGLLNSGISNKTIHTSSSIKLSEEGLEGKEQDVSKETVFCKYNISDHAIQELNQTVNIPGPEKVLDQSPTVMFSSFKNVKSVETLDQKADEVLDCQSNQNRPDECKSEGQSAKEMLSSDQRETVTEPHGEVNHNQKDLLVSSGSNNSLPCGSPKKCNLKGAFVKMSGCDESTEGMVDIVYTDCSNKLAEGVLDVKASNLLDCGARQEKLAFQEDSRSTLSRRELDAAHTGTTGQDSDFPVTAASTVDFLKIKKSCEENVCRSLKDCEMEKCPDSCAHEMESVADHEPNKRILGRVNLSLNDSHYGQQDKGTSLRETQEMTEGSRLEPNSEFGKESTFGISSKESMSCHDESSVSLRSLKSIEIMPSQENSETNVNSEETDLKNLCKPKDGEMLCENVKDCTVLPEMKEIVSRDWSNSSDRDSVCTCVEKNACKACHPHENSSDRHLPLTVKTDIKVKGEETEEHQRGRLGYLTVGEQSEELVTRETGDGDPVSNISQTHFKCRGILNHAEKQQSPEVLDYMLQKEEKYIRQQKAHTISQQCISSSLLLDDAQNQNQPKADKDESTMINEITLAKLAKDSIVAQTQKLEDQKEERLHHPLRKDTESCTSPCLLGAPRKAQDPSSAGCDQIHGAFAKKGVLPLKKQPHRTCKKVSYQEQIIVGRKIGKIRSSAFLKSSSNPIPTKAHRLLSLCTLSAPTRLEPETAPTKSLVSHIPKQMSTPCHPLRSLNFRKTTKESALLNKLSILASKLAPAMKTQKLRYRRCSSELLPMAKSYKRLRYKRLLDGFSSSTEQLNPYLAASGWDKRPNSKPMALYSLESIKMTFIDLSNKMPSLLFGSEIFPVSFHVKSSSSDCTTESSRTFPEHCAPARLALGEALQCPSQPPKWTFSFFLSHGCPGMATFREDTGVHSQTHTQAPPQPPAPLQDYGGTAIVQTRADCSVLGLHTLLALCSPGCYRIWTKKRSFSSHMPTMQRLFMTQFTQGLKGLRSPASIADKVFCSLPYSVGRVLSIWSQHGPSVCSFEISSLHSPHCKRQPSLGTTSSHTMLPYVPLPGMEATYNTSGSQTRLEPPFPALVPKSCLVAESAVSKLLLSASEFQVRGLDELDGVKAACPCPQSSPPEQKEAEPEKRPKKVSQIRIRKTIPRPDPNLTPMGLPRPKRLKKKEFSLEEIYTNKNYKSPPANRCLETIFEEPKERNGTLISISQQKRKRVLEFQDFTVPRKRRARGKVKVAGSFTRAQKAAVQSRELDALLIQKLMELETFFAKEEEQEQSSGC

Regarding PSMC3 (UniProt E9PLG2), the log2 fold change in [1] is -0.612; in assay [2], 0.17; in [3], 0.071; in assay [4] it was 0.079.
For PSMD8 (UniProt K7EK21), the log2 fold change in [5] was -0.174.
On to PHLDB1 isoform 2 (UniProt Q86UU1), for which the log2 fold change in assay [1] is 0; in assay [5] it was 0.014; in [6] it was -0.033; in assay [3] it was -0.098; in assay [7] it was -0.069; in [8], 0.149. The results for the log2 fold change in assay [4], in assay [9] and in assay [10] were -0.032, -0.039 and -0.498 (active), respectively.
As for PRR14L (UniProt Q5THK1), the log2 fold change in [5] is -0.083; in assay [6] it was 0; in assay [7] it was 0.069; in [8], -0.065; in assay [9], 0.1; in assay [10], 0.103.
For PPP2R5B (UniProt Q15173), the log2 fold change in assay [6] is -0.065; in assay [3], 0.088; in assay [7] it was 0.148; in assay [8], -0.079; in assay [4], -0.058; in assay [9], 0.051. The log2 fold change in [10] is 0.01.
For POLB (UniProt P06746), the log2 fold change in assay [2] is -0.155; in [5], 0.215; in [7], 0.037; in assay [8], 0.199; in assay [9], -0.006; in [10] it was -0.022.
Consider PTPA (UniProt A6PVN8), for which the log2 fold change was 0.019 in assay [2]; -0.143 in assay [5]; 0.09 in assay [6]; -0.383 in assay [3]; -0.085 in assay [7]; 0.021 in assay [8]. The values for the log2 fold change in assay [4], in assay [9] and in [10] were 0.297, 0.043 and 0.035, respectively.
For PIM1 isoform 2 (UniProt P11309), the figures for the log2 fold change in assay [3], in assay [4] and in [10] were 0.267, -0.327 and -0.126, respectively.
As for PEX5 isoform 4 (UniProt P50542), the log2 fold change was 0.064 in assay [2], -0.048 in [5] and -0.15 in [6].
As to PSMA3 (UniProt H0YJ03), the log2 fold change was 0.362 in assay [1]; -0.004 in [5]; 0.009 in assay [6]; 0.203 in [7]; 0.021 in assay [9].
For PCF11 (UniProt O94913), the log2 fold change in assay [1] was -0.169; in assay [5], -0.119; in assay [6], -0.097; in assay [3], 0.015; in assay [7], 0.076; in assay [4], 0.106. For the same target, the log2 fold change is 0.012 in assay [9] and 0.027 in assay [10].
For the target PSD3 (UniProt Q9NYI0), the log2 fold change in assay [1] was -0.003; in assay [5] it was 0.074; in [6] it was 0.015; in assay [3] it was -0.003; in assay [7], 0.141; in [8] it was 0.036. Moreover, the values for the log2 fold change in assay [4] and in assay [9] were 0.069 and -0.07, respectively.
For PSMC1 (UniProt G3V4X1), the log2 fold change was -0.045 in [5]; -0.106 in [7]; -0.036 in assay [8]; -0.105 in assay [9]; -0.071 in assay [10].
Consider PDE4DIP (UniProt E9PS60), for which the log2 fold change was 0 in [1] and -0.032 in assay [5].
Take POLR2E (UniProt P19388): the log2 fold change is 0.095 in assay [1]; -0.065 in assay [5]; -0.061 in assay [6]; -0.21 in assay [3]; 0.291 (active) in assay [7]; 0.007 in [8]. For the same target, the log2 fold change was 0.029 in assay [4], -0.013 in [9] and 0.063 in assay [10].
Turning to PMVK (UniProt Q15126), the log2 fold change in [2] was 0.198; in [5], 0.083; in assay [6] it was 0.064; in [3], 0.047; in assay [8], -0.189; in assay [4], -0.144. The log2 fold change in assay [10] was 0.073.
